Values joined by “and” are separate entries in the source; they are usually repeats but may differ in a detail not shown here. Equal entries are not always repeated. About 83,000 compounds went through this panel and 20% of them were active in at least one assay; those are over-represented in the sample as a whole.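 Cell lines were cultured in 96-well plates, exposed to a single compound concentration, and assessed for percent growth 48 hours later.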 Active and inactive are the calls of the source. Rule for the calls: active = growth percent below 10; inactive = the rest.
tested on: HL-60(TB) leukemia; experiment: NCI-60 one-dose screen, 48 h (100 = growth as untreated, 0 = no growth, -100 = all killed); details: 10 µM unless noted

Structure (SMILES)	growth
CCCCCCCCCCCCCCCCCC1=NCCN1CCO	36.3% (inactive)
COc1ccc(OC)c(C(=O)/C=C/c2cc3c(c(OC)c2OC)OCO3)c1	48.6% (inactive)
OCc1cccc(-c2ccc3ncc(-c4nc(NC5CC5)ncc4F)n3c2)c1	-62% (active)
O=C(COc1ccc(-c2nc3ccccc3[nH]2)cc1)N=Nc1c(O)[nH]c2ccc(Cl)cc12	39.9% (inactive)
CCc1cccc2c3c(sc12)C(c1ccc(F)cc1)C(C#N)=C(N)O3 (centres undefined)	1.86% (active)
Cc1ccc(S(=O)(=O)Nc2ccc(Cl)cc2)cc1	119% (inactive)
CCN(CC)CCNc1ccc(C)c2sc3ccccc3c(=O)c12 (tested in a mixture with another compound)	10.1% (inactive) and 15.3% (inactive)
COc1ccc(-c2cn(-c3ccccc3)c(-c3ccccc3)n2)cc1OC	8.37% (active)
Cn1c(SSc2ccc(-c3cccnc3)n2C)ccc1-c1cccnc1	62.8% (inactive) and -32.2% (active)
O=C(/C=C/c1cccc(O)c1)c1cccc(-n2cc(-c3ccccc3)[nH]c2=O)c1	42.1% (inactive)
CCN(CCNS(C)(=O)=O)c1ccc(N)c(C)c1	11.5% (inactive) and 77.3% (inactive)
COc1ccc(Cc2cc(-c3ccccc3)nn(Cc3ccccc3)c2=O)cc1OC	25.8% (inactive)
COc1ccc(/C=C/c2nnc(/C=C/c3ccc(OC)c(OC)c3)o2)cc1OC	12.1% (inactive)
CCn1ccnc1C(=O)/C=C/c1ccc(CC(=O)Nc2ccc(F)cc2)cc1	27.9% (inactive)
Cc1cn(-c2cc(NC(=O)c3cncc(C#Cc4cnc(N)c5ncccc45)c3)cc(C(F)(F)F)c2)cn1	18.7% (inactive)
COc1cc(-c2nc3occn3c2-c2ccnc(NCCNS(=O)(=O)c3ccc(Cl)cc3)n2)ccc1F	100% (inactive)
O=C1Nc2ccc(Br)cc2/C1=N/c1n[nH]c(=S)s1	99.2% (inactive)
Cc1ccc(-c2cc(-c3ccc(Cl)cc3)nc(NC(=O)c3cccnc3)n2)cc1	110% (inactive)
O=C1NC(=S)NC(=O)C1=Cc1cccc(C=C2C(=O)NC(=S)NC2=O)c1	101% (inactive)
Cc1cc(Nc2cccc(C(F)(F)F)c2)n2c(nc3ccccc32)c1C#N	31.8% (inactive)

Structure (SMILES)	growth
COc1ccc(/C=C2\COc3ccc(O)c(O)c3C2=O)cc1	-5.92% (active)
CC(=O)[C@@H]1CC[C@]2(C(N)=O)CC[C@]3(C)[C@H](CC[C@@H]4[C@@]5(C)CCC(=O)C(C)(C)[C@@H]5CC[C@]43C)[C@@H]12	89.7% (inactive)
COc1cc2nc(N3CCC[C@@H](NC(=O)C4COc5ccccc5O4)C3)nc(N)c2cc1OC (some centres undefined)	105% (inactive) and 102% (inactive)
COc1ccc(-c2ccc3cnc4sc(-c5ccc(OC)cc5)nc4c3n2)cc1	95.3% (inactive)
COc1ccc(-c2cn(-c3cccc(C(=O)/C=C/c4cc(OC)c(OC)c(OC)c4)c3)c(=O)[nH]2)cc1OC	66.6% (inactive)
C[n+]1ccc(Nc2ccc(NC(=O)c3ccc(Nc4cc[n+](C)c5ccc(N)cc45)cc3)cc2)cc1	82.3% (inactive)
COCCCNC1=C(C#N)C(=O)NC(c2cccs2)S1 (centres undefined)	145% (inactive)
Cn1cc([C@@H]2Nc3ccc4[nH]ncc4c3[C@H]3[C@H]4CCC(C4)[C@H]32)c(C(F)(F)F)n1	7.12% (active)
FC(F)(F)c1ccc2c(c1)N(CCCN1CCN(C3CC3)CC1)c1ccccc1S2	25.6% (inactive)
CCOc1ccc(/C=N/N=C(N)N)cc1OCC	64.5% (inactive)
CCC(=C(c1ccc(OCCN2CCCCC2)cc1)c1ccc(OCCN2CCCCC2)cc1)c1ccc(Cl)cc1	-62.4% (active)
CCOC(=O)c1nc2c3ccccc3ccn2c1C(=O)OCC	97.1% (inactive)
COc1cc(-n2nc(C(=O)Nc3ccc(C(=O)O)cc3)nc2-c2ccccc2)cc(OC)c1OC	103% (inactive)
O=C(CCN1CCCC1)Nc1ccc2c(Nc3ccccc3)c3ccccc3nc2c1	-46% (active)
CNCCNc1nc2ccccc2c2c(=O)c3cc(F)ccc3oc12	95.4% (inactive)
CC(=O)c1ccc2c(c1)c1ccccc1n2C	84.1% (inactive)
CCOC(=O)C(=Cc1cccc(Cl)c1)C(=O)OCC	-2% (active)
COc1cc2oc(-c3ccc(O)cc3)cc(=O)c2c(O)c1I	99% (inactive)
Cc1c(Cl)cccc1NC(=O)c1sc2nc3c(cc2c1N)CCCCC3	-24.9% (active)

Source: PubChem BioAssay (NCI)
